Rows were chosen to be rich in hits. Some 11% of all compounds tested hit in one or more screens of this group.
NPR1 antag: antagonists of human natriuretic peptide receptor Npr1; P16066; HEK293 hNpr1 GloSensor cGMP, ANP-stimulated luminescence; Potency, µM (highest dose often 46.3 µM), actives largely listed as inhibitors; hit rate 1.6% among 76,000; AID 1347048; calls by dose curve; further: nearly all actives have a fitted effect of over 60% in size
Target sequence (P16066 whole entry, looked up): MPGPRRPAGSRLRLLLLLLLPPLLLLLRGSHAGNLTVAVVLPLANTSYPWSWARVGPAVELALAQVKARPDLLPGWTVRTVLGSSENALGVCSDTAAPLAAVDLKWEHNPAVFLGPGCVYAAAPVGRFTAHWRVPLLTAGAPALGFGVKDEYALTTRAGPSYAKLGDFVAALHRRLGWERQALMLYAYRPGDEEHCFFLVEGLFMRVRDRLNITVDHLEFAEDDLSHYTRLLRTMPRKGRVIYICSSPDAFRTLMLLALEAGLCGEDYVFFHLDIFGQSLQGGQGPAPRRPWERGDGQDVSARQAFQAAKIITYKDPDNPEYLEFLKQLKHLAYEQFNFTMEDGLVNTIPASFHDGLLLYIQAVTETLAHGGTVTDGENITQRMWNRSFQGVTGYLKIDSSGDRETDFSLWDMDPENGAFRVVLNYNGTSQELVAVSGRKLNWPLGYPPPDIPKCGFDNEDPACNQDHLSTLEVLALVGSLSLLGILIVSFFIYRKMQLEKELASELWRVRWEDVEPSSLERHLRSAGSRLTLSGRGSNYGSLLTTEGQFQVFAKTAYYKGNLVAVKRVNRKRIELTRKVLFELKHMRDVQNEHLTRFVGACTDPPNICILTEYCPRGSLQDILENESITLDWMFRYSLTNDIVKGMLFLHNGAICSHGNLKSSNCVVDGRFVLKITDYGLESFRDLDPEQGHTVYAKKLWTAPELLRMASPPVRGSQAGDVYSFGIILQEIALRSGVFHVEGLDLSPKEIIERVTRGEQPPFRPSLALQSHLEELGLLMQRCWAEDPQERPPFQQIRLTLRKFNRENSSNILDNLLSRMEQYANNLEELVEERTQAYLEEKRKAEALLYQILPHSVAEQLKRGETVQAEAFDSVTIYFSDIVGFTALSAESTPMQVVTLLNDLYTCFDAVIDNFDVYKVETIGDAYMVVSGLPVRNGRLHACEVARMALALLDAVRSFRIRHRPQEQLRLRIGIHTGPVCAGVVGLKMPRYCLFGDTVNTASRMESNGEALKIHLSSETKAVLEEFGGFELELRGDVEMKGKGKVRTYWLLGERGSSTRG
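Compound pre-incubated 30 min at room temperature on GloSensor-loaded HEK293 cells stably carrying hNpr1 and the pGS-40F cGMP biosensor. Stimulation uses hNppA at 0.1 nM final; luminescence is taken at baseline and 20 min post-agonist.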
HEK293 tox: HEK 293 cell cytotoxicity | Potency, µM (doses to about 115 µM), most hits filed as inhibitors | hit rate 6.6% among 94,000 | HEK 293 viability, ATP luminescence (CellTiter-Glo), 48-72 h; further: nearly all actives have a fitted effect of over 60% in size
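HEK 293 cells seeded at 250 cells/well were exposed to compound for 48 or 72 hr at 37 degree Celsius. Viability taken as ATP content by CellTiter-Glo luminescence.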
NIH3T3 tox: NIH 3T3 cell cytotoxicity. NIH 3T3 viability, CellTiter-Glo ATP luminescence, 48-72 h. Potency, µM (highest dose often 96.7 µM), actives largely listed as inhibitors. hit rate 4.3% among 94,000. AID 1345082; further: nearly all actives have a fitted effect of over 55% in size
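ATP-dependent luminescence (CellTiter-Glo) served as the viability signal for NIH 3T3 cells treated with compound for 48 or 72 hr at 37 °C.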
Luciferase inh: Photinus pyralis luciferase inhibition | purified P. pyralis luciferase, luminescence, biochemical | AID 1347043 | hit rate 2.5% among 76,000 | Potency, µM (top dose mostly 115 µM), most hits filed as inhibitors | P08659; further: nearly all actives have a fitted effect of over 65% in size
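Cell-free enzyme assay, 10nM P. pyralis luciferase, luciferin and ATP each at 10uM. Inhibition profiled over a 6-point titration, read as luminescence.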
Large screens that a line does not name were inactive. Unless noted, the call rests on the fitted dose curve; in most records, active means well fitted curve in the direction sought with a large enough effect; inconclusive means small, poorly fitted or top-dose-only effect, or another doubt; inactive means no such curve, though single readings can be large; an effect the other way counts as inactive or inconclusive.

O=C(Cc1ccc2c(c1)OCO2)N(Cc1ccncc1)Cc1cccc(OCCc2ccc(F)cc2)c1	NPR1 antag inconclusive, HEK293 tox 40µM, NIH3T3 tox 35µM
Cc1ccc2nc(C3CCCN(Cc4cccc(-c5ccc(F)cc5F)c4)C3)[nH]c(=O)c2c1 (stereo not drawn)	HEK293 tox inconclusive, NIH3T3 tox inconclusive
CC(C)(C)c1ccc(-c2noc(CNC(=O)CN3C(=O)CNC3=O)n2)cc1	Luciferase inh 18µM
COc1ccc2nc3n(c2c1)[C@@H](CNC(=O)c1ccc(C#N)cc1)COC3	NIH3T3 tox 89µM
CC(C)c1cccc(NC(=O)c2ccc3c(c2)N(C)C2CCCCN2C3=O)c1 (stereo not drawn)	HEK293 tox 28µM, NIH3T3 tox inconclusive
CCOC(=O)COC1CCN(C(=O)c2cccc(OC)c2)CC(=O)N(C)c2ccccc21 (stereo not drawn)	HEK293 tox inconclusive (no result: NPR1 antag, Luciferase inh)
CC(=O)N(C)Cc1ccc(F)cc1	none
Fc1ccc(CN2CCOC[C@H]2c2ncc(-c3ccc(Cl)s3)[nH]2)cc1	NPR1 antag inconclusive, HEK293 tox 79µM, NIH3T3 tox inconclusive
Cc1ccc(-c2c(C(=O)N3CCN(C)CC3)nc3sccn23)cc1	none (no result: NPR1 antag, Luciferase inh)
Cc1cn2nc(C(=O)NCc3ccc(C(C)C)cc3)cc2c(=O)[nH]1	HEK293 tox inconclusive, Luciferase inh 14µM
Cc1ccc(C(=O)NC2CCN(c3cc(-c4cccs4)[nH]n3)CC2)c(C)c1	HEK293 tox inconclusive, NIH3T3 tox 31.6µM
CC1(c2ccccc2)N(Cc2cccnc2)C(=O)OC12CCN(C(=O)c1ccccc1)CC2 (stereo not drawn)	NIH3T3 tox inconclusive
COc1cccc(-c2cccc(CN3CCCC3C(=O)N3CCN(C)CC3)c2)c1 (stereo not drawn)	none (no result: NPR1 antag, Luciferase inh)
Cc1ccc(-c2cn3c(n2)N(C(=O)c2cnn4cccnc24)CCC3)cc1	HEK293 tox 79µM
Cc1cc(F)ccc1-c1[nH]nc2ncc(-c3ccccc3)nc12	HEK293 tox inconclusive, NIH3T3 tox inconclusive
COc1ccccc1C(=O)Nc1ccc2c(c1)CN(Cc1ccc(F)cc1)C(=O)C(C)O2 (stereo not drawn)	HEK293 tox 35.5µM, NIH3T3 tox inconclusive
COc1ccccc1Nc1ccnc(N2CCCC(C(=O)N3CCCCC3)C2)n1 (stereo not drawn)	HEK293 tox 35µM, NIH3T3 tox 35µM (no result: NPR1 antag, Luciferase inh)
Cn1ncc2c(C(=O)N3CCN(Cc4ccccc4)CC3)cc(-c3ccc(Cl)cc3)nc21	HEK293 tox 40µM, NIH3T3 tox inconclusive (no result: NPR1 antag, Luciferase inh)
CNC(=O)c1cccc2c1CCN2C(=O)Nc1ccc(F)cc1	NPR1 antag 11µM, Luciferase inh 0.71µM
COc1ccc(-c2ccnc3nc(Cc4ccc(F)cc4)nn23)c(F)c1	HEK293 tox 25µM, NIH3T3 tox inconclusive
COC(=O)[C@@H]1Cc2c([nH]c3ccccc23)[C@H]2C[C@@H](NCc3ccccc3)C[C@@H](c3ccccc3F)N21	HEK293 tox 25.1µM, NIH3T3 tox 25.1µM
CCn1cc(-c2cc(-c3ccccc3OC)nc3c(C)noc23)cn1	HEK293 tox inconclusive, NIH3T3 tox inconclusive
Cc1ccccc1C(=O)N1CCN(C(=O)c2nc3cccnc3n(Cc3ccccc3)c2=O)CC1	none (no result: NPR1 antag, Luciferase inh)
COc1ccc(Cn2c3c(c(=O)n2Cc2ccccc2)CCN(C(=O)C2CCOCC2)C3)cc1	NIH3T3 tox 25µM
COc1ccc(NC(=O)[C@@H]2C[C@@H](c3ccc(F)cc3)N(Cc3ccccc3)C2)cc1OC	NIH3T3 tox inconclusive
O=C(c1cc(COc2ccccc2F)[nH]n1)N1CCOCC1	Luciferase inh 32µM
COc1ccc(CN[C@@H]2C=C[C@@H](c3c(C)nn(-c4cccc(Br)c4)c3C)C2)cc1	HEK293 tox inconclusive, NIH3T3 tox inconclusive
O=C(CN1C(=O)NC(c2ccc(Cl)cc2)C2=C1COC2=O)Nc1cccc(F)c1 (stereo not drawn)	HEK293 tox 45µM, NIH3T3 tox 28µM
CN(C)c1ccc(CN2CCCC3(C2)C(=NC2CCCCC2)NC(=O)N3c2cccnc2)cc1 (stereo not drawn)	HEK293 tox inconclusive (no result: NPR1 antag, Luciferase inh)
CN1CC(C(=O)NCc2ccc(C(F)(F)F)cc2)NC1=O (stereo not drawn)	none (no result: NPR1 antag, Luciferase inh)
Cc1ccc(NC(=O)NCCc2ncc(C)n2C2CCC2)cc1C	HEK293 tox 79µM
Cc1ccc(CNC(=O)N2CC(Oc3cccc(-c4nc(C)no4)c3)C2)cc1	HEK293 tox 45µM, NIH3T3 tox inconclusive
Cn1c(CN2C[C@H](O)C[C@H]2c2nc(-c3ccc(OC(F)(F)F)cc3)no2)nc2ccccc21	HEK293 tox inconclusive, Luciferase inh 40µM
CS(=O)(=O)N[C@H]1CO[C@H]2[C@@H]1OC[C@@H]2Nc1nccc(-c2cccc(F)c2)n1	none
COc1cccc(-c2ccc(C(=O)NCCNC(=O)c3ccc(C)cc3)cc2)c1	HEK293 tox inconclusive (no result: NPR1 antag, Luciferase inh)
O=C(Cc1cccc(F)c1)N1CC(Oc2cccc(-c3nc(-c4ccccc4)no3)c2)C1	HEK293 tox inconclusive, NIH3T3 tox 35µM (no result: NPR1 antag, Luciferase inh)
CC(=O)NC1(C)CCCN(Cc2cc(-c3ccccc3)cs2)C1 (stereo not drawn)	HEK293 tox inconclusive, NIH3T3 tox inconclusive
CCC1CCN(CC2(O)CCCN(Cc3cc(OC)ccc3F)C2=O)CC1 (stereo not drawn)	none
CCCCOc1c(CNC2(CO)CCCC2)cccc1OC	none
COc1ccc(CC(=O)N2CCN(c3nccc(Nc4ccccc4F)n3)CC2)cc1	HEK293 tox 45µM, NIH3T3 tox inconclusive (no result: NPR1 antag, Luciferase inh)
COCCN1Cc2nc(-c3cnn(Cc4ccccc4)c3)ccc2OCC1=O	HEK293 tox inconclusive, NIH3T3 tox 45µM
CCOc1ccccc1CN1CCC2(CCN(C(=O)C(C)(C)C)CC2)Oc2ccccc21	HEK293 tox 40µM, NIH3T3 tox 32µM
C[S+](=O)([O-])CCn1ncc2cc(OCC3CCN(C(=O)c4cccc(F)c4F)CC3)ccc21	HEK293 tox inconclusive
CC(=O)NC1(C)CCN(Cc2ccc(-c3cccc(Cl)c3)cc2)C1 (stereo not drawn)	HEK293 tox 89µM, NIH3T3 tox inconclusive
CCn1nc(C)c(-c2cc(C(=O)NCCc3noc(-c4ccccc4)n3)no2)c1C	HEK293 tox 50µM, NIH3T3 tox inconclusive, Luciferase inh inconclusive
CN(Cc1ccc(F)cc1)c1ccc2ncc(Nc3cccc(N[S+](C)(=O)[O-])c3)n2n1	NPR1 antag inconclusive, HEK293 tox 35µM, NIH3T3 tox 32µM
COCCCn1c(=O)c(C(=O)NCCOC)nc2cccnc21	none (no result: NPR1 antag, Luciferase inh)
O=C(NCCNC(=O)c1ccc(-c2cccc(C(F)(F)F)c2)cc1)c1ccncc1	HEK293 tox 40µM, NIH3T3 tox inconclusive (no result: NPR1 antag, Luciferase inh)
CNC(=O)c1cc(C2CC2)nc2c1c(C1CCCN1C(=O)Nc1ccc(Cl)cc1)nn2C (stereo not drawn)	none (no result: NPR1 antag, Luciferase inh)

High-throughput results deposited in PubChem BioAssay by National Center for Advancing Translational Sciences (NCATS).
